The nature of test [1]: qHTS assay to identify small molecule antagonists of the glucocorticoid receptor (GR) signaling pathway - cell viability counter screen (AID 720693). Also: nearly all actives have a fitted effect of over 55% in size. For orientation: Quantitative high-throughput screening tests each substance at several concentrations.
Test [2] is described as follows: qHTS assay for identifying genotoxic compounds that show differential cytotoxicity against isogenic chicken DT40 cell lines with known DNA damage response pathways - wild type cell line (AID 743012). Also: nearly all actives have a fitted effect of over 60% in size. Also: potency is read from the fitted curve at half-maximal effect. A digest of the protocol: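 300 wt DT40 cells/well; cpd (DMSO) pintool-transferred after ~0.5 h at 37 C/5% CO2; 40 h incubation; CellTiter-Glo added, 30 min RT; luminescence read.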

Test [3] is described as follows: qHTS assay for identifying genotoxic compounds that show differential cytotoxicity against isogenic chicken DT40 cell lines with known DNA damage response pathways - Rev3 mutant cell line (AID 743014). Also: nearly all actives have a fitted effect of over 55% in size. Also: potency is read from the fitted curve at half-maximal effect.
A short description of test [4]: qHTS assay for identifying genotoxic compounds that show differential cytotoxicity against isogenic chicken DT40 cell lines with known DNA damage response pathways - Rad54/Ku70 mutant cell line (AID 743015). Also: nearly all actives have a fitted effect of over 60% in size. Also: potency is read from the fitted curve at half-maximal effect.
Test [5] is described as follows: qHTS assay to identify small molecule antagonists of the androgen receptor (AR) signaling pathway - cell viability counter screen (AID 743033; also: nearly all actives have a fitted effect of over 45% in size).
The target in test [6] is Androgen receptor (Homo sapiens) (UniProt P10275). In words: qHTS assay to identify small molecule antagonists of the androgen receptor (AR) signaling pathway (AID 743035; active = well fitted inhibition curve with a large enough effect in the signal ratio in the repeat runs, not every such curve was filed as active; the % refers to the signal ratio; also: potency is read from the fitted curve at half-maximal effect). In short, it runs like this: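 In this cell-based reporter screen, compounds were tested in concentration series against R1881-activated HEK293 cells expressing beta-lactamase under UAS control; after 16 h at 37C, FRET substrate was added and fluorescence read 2 h later.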
Androgen receptor (Homo sapiens), sequence (P10275 whole entry, looked up): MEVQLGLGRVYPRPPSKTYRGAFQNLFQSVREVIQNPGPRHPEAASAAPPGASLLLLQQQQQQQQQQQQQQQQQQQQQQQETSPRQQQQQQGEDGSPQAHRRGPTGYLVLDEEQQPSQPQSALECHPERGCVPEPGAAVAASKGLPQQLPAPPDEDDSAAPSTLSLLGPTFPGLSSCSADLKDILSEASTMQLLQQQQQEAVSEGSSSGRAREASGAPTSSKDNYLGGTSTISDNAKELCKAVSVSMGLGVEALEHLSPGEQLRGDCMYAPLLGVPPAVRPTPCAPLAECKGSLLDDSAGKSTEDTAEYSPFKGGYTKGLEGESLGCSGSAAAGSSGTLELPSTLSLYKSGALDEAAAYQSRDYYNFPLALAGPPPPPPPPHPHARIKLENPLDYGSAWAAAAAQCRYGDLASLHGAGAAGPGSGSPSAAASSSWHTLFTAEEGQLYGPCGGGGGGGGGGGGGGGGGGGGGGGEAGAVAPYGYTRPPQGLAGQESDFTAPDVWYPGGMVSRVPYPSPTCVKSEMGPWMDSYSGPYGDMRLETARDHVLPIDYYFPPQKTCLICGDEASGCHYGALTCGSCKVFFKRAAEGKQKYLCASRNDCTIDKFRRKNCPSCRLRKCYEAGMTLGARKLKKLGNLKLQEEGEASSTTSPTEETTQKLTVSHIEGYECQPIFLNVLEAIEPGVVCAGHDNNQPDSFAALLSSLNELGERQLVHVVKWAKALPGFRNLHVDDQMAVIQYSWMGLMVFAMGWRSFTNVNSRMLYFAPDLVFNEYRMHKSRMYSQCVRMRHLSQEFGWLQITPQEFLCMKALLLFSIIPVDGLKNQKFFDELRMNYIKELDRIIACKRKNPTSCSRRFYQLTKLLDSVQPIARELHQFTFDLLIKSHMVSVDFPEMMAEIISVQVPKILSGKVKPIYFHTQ

The nature of test [7]: qHTS assay to identify small molecule antagonists of the thyroid receptor (TR) signaling pathway - cell viability counter screen (AID 743064). Also: nearly all actives have a fitted effect of over 50% in size. Also: potency is read from the fitted curve at half-maximal effect. In short, it runs like this: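 CellTiter-Fluor readout, 30 min at 37 °C/5% CO2, following 23.5 h incubation of GH3.TRE-Luc cells with test compound and 1 nM T3 (final).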
The nature of test [8]: qHTS assay to identify small molecule antagonists of the thyroid receptor (TR) signaling pathway (AID 743065). Also: nearly all actives have a fitted effect of over 55% in size. Also: potency is read from the fitted curve at half-maximal effect. A digest of the protocol: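 GH3.TRE-Luc rat pituitary cells carrying two TR response elements driving luciferase were plated for 4 h, given compound plus 1 nM T3 (final), and incubated 23.5 h at 37 C. ONE-Glo luminescence measured reporter inhibition; CellTiter-Fluor fluorescence tracked cytotoxicity.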

Test [9] has as its target Estrogen receptor (Homo sapiens) (UniProt P03372). In words: qHTS assay to identify small molecule agonists of the estrogen receptor alpha (ER-alpha) signaling pathway (AID 743075; calls by dose curve).
Test [10] shares this target. Nature of the test: qHTS assay to identify small molecule agonists of the estrogen receptor alpha (ER-alpha) signaling pathway using the BG1 cell line (AID 743079). Also: nearly all actives have a fitted effect of over 20% in size. The note with it: BG1Luc4E2 cells, ERE-luciferase agonist, 22 h; activation: at 70.3 µM (top of the series).
The nature of test [11]: qHTS assay to identify small molecule antagonists of the estrogen receptor alpha (ER-alpha) signaling pathway using the BG1 cell line (AID 743080; calls by dose curve;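 also: BG1 cells stimulated with 17beta-estradiol alongside compound; nearly all actives have a fitted effect of over 25% in size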). In short, it runs like this: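 Luciferase inhibition measured with ONE-Glo after 30 min at RT in BG1Luc4E2 cells given test compounds and 17beta-estradiol for 21.5 h at 37 C; CellTiter-Fluor viability read in the same wells beforehand.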

Test [12] can be described thus: qHTS assay to identify small molecule antagonists of the estrogen receptor alpha (ER-alpha) signaling pathway using the BG1 cell line - cell viability counter screen (AID 743081).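 Also: compound given together with 17beta-estradiol as the ER stimulus; nearly all actives have a fitted effect of over 45% in size.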
In test [13] the target is Aromatase (Homo sapiens) (UniProt P11511). Nature of the test: qHTS assay to identify aromatase inhibitors (AID 743083). Also: nearly all actives have a fitted effect of over 55% in size.
Aromatase (Homo sapiens), sequence (P11511 whole entry, looked up): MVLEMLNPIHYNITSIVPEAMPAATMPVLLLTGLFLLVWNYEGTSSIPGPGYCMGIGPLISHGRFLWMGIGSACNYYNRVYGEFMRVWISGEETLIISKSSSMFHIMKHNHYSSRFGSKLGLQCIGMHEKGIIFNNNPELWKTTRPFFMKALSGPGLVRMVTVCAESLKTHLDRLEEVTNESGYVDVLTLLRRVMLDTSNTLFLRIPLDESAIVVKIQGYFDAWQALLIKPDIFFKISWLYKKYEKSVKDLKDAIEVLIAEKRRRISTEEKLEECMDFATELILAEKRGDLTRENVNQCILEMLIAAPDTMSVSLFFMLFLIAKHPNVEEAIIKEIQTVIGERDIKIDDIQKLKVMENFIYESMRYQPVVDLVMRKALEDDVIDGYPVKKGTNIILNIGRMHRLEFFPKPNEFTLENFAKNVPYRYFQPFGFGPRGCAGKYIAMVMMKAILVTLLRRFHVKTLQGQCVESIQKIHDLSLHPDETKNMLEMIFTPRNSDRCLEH
Test [14] deals with Androgen receptor (Homo sapiens) (UniProt P10275). Nature of the test: qHTS assay to identify small molecule agonists of the androgen receptor (AR) signaling pathway (AID 743036; active = well fitted activation curve with a large enough effect in the signal ratio in the repeat runs, with a control signal flat, not every such curve was filed as active; the % refers to the signal ratio). A digest of the protocol: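 Following a 4 h settling period, AR-UAS-bla HEK293 cells were dosed with compounds for 16 h at 37C. A 2 h room-temperature incubation with LiveBLAzer B/G FRET substrate preceded the fluorescence measurement.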

Test [15] shares this target. Nature of the test: qHTS assay to identify small molecule antagonists of the androgen receptor (AR) signaling pathway using the MDA cell line (AID 743042; also: nearly all actives have a fitted effect of over 55% in size). A digest of the protocol: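 MDA-kb2 cells (human breast carcinoma, stably carrying an MMTV-luciferase reporter responsive to AR and GR) were plated at 3,000 cells/well and preincubated 5 hr at 37C, then given compound plus R1881 agonist for 16 h. ONE-Glo luminescence was read.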

The test system of test [16] is thyroid hormone receptor (rat, GH3 cells). Nature of the test: qHTS assay to identify small molecule agonists of the thyroid receptor (TR) signaling pathway (AID 743066; calls by dose curve).
Test [17] addresses Androgen receptor (Homo sapiens) (UniProt P10275). In words: qHTS assay to identify small molecule agonists of the androgen receptor (AR) signaling pathway using the MDA cell line (AID 743040; also: nearly all actives have a fitted effect of over 20% in size). In short, it runs like this: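 Agonist activity is measured as luciferase luminescence in human MDA-kb2 cells whose MMTV reporter responds to both AR and GR. Compounds in DMSO incubate 16 h at 37C, 0% CO2, and ONE-Glo is read after 30 min.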

Test [18] in a line: qHTS assay to identify small molecule antagonists of the androgen receptor (AR) signaling pathway using the MDA cell line - cell viability counter screen (AID 743041; also: nearly all actives have a fitted effect of over 45% in size). In short, it runs like this:
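qHTS viability read-out; MDA-kb2 AR-luc; R1881-stimulated; 16 h exposure at 37C, 0% CO2; CellTiter-Fluor, 30 min; fluorescence intensity.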

Test [19] addresses Estrogen receptor (Homo sapiens) (UniProt P03372). Nature of the test: qHTS assay to identify small molecule antagonists of the estrogen receptor alpha (ER-alpha) signaling pathway (AID 743069; active = well fitted curve in the direction sought with a large enough effect in the signal ratio in the repeat runs, not every such curve was filed as active; the % refers to the signal ratio). A digest of the protocol: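 Screening used a UAS-driven beta-lactamase reporter integrated into HEK293 cells expressing ER-alpha, stimulated with 17beta-estradiol alongside test compounds over 18 hr at 37C; signal came from LiveBLAzer B/G FRET fluorescence.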

Test [20] is described as follows: qHTS assay to identify small molecule antagonists of the estrogen receptor alpha (ER-alpha) signaling pathway - cell viability counter screen (AID 743074; calls by dose curve; also: nearly all actives have a fitted effect of over 45% in size).

Records with an inconclusive call do not appear. Active and inactive are the calls of the source. Unless noted, calls follow the shape of the dose curve; as a rule, active = well fitted curve in the direction sought with a large enough effect in the repeat runs; inconclusive = weak or mixed curves; inactive = no such curve, though single readings can be large; an effect the other way counts as inactive or inconclusive.

Estrogen receptor (Homo sapiens), sequence (P03372 whole entry, looked up): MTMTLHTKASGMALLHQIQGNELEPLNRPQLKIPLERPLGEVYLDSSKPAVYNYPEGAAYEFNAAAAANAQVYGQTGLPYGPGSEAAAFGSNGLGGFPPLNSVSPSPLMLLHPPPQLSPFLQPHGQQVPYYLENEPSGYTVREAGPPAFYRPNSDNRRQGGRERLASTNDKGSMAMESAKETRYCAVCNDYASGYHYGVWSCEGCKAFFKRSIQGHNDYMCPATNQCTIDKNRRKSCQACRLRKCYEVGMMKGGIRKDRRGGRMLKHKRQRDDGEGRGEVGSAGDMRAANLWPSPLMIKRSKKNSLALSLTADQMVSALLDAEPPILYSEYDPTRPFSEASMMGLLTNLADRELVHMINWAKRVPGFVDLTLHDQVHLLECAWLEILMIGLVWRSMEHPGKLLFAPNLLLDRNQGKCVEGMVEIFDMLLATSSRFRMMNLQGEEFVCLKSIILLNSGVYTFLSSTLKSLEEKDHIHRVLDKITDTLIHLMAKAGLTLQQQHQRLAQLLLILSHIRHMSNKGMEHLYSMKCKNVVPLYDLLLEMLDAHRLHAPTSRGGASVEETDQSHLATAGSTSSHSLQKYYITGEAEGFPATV

As for `Cc1c(C(=O)NN2CCCCC2)nn(-c2ccc(Cl)cc2Cl)c1-c1ccc(Cl)cc1`, the Potency result in test [1], in test [5], in [9], in test [10], in [11] and in test [12] was “inactive” throughout. Also, in test [13], the Potency result was “inactive”. Further, the Potency in test [2] was 11.9 µM (active); in test [3], 11.9 µM (active); in test [4], 11.9 µM (active); in test [6] it was 19 µM (active); in test [7], 16.8 µM (active); in test [8] it was 11.9 µM (active).
Consider `C[Si]1(C)O[Si](C)(C)O[Si](C)(C)O1`, for which the Potency entry in [1], in test [2], in test [3], in test [4], in test [5] and in [6] was “inactive” throughout. For the same compound, the Potency entry in test [14], in test [15], in test [7], in test [8], in test [12] and in test [13] was “inactive” each time. The compound was classed as inactive in test [16].
For `CCCOC(=O)c1ccc(C(=O)OCCC)nc1`, the Potency result in test [1], in test [2], in [3], in [4], in test [5] and in test [17] was “inactive” each time. Moreover, the Potency entry in [18], in [15], in [7], in test [8], in test [19] and in test [20] was “inactive” in each case. For the same compound, the Potency entry in [9], in test [10], in test [11], in test [12] and in test [13] was “inactive” each time. For the same compound, in test [16], the call was inactive.
Consider `CC1=CC(=O)CC(C)(C)C1(O)/C=C/C(C)=C\C(=O)O` (stereo not given), for which the Potency result in test [1], in test [2], in [3], in test [4], in test [5] and in test [18] was “inactive” each time. Also, the Potency result in test [7], in [8], in test [20], in [12] and in test [13] was “inactive” in each case. Besides, the result in test [16] was inactive.
Consider `O=Cc1c(Cl)cccc1Cl`, for which the Potency result in test [1], in [2], in test [3], in test [4], in test [5] and in test [18] was “inactive” in each case. In addition, the Potency entry in test [7], in [8], in test [19], in [20], in test [9] and in [10] was “inactive” throughout. The Potency entry in test [12] and in test [13] was “inactive” throughout. For the same compound, in test [16], the compound was classed as inactive.
With `CC1(C)C2=CCCC(C)(C)[C@]23CC[C@H]1C3`, the Potency result in test [1], in test [5], in test [6], in test [14], in test [18] and in [15] was “inactive” in each case. Further, the Potency result in test [7], in test [20] and in test [12] was “inactive” each time. Also, the Potency is 54.5 µM (active) in test [2], 43.3 µM (active) in test [3] and 30.6 µM (active) in test [4]. The result in [16] was inactive.
For `COc1ccc(CCC(=O)c2c(O)cc(O[C@@H]3O[C@H](CO)[C@@H](O)[C@H](O)[C@H]3O[C@@H]3O[C@@H](C)[C@H](O)[C@@H](O)[C@H]3O)cc2O)cc1O`, the Potency result in test [1], in test [2], in test [3], in [4], in test [5] and in test [6] was “inactive” in each case. Moreover, the Potency entry in [14], in test [18], in [15], in test [7], in [8] and in test [19] was “inactive” each time. Further, the Potency entry in test [20], in [9], in test [10], in [11], in test [12] and in test [13] was “inactive” each time. Further, the compound was called inactive in [16].
As to `CC(=O)Nc1ccc(N)cc1`, the Potency result in [1], in [2], in test [3], in test [4], in test [5] and in [6] was “inactive” throughout. Moreover, the Potency result in test [14], in test [18], in [15], in test [19], in test [20] and in test [9] was “inactive” each time. Besides, the Potency result in test [10], in test [11], in [12] and in test [13] was “inactive” each time. For the same compound, the compound was classed as inactive in test [16].

Source of the values: PubChem BioAssay (Tox21).
